For 14 molecules, growth results are on record in PubChem BioAssay (NCI).

The panel holds about 83,000 compounds, 20% with a hit somewhere; the sample as a whole holds those more often.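 Activity criterion: percent growth below 10, measured after cells in 96-well plates were exposed to a single compound concentration for 48 hours.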 Values without a mark were called inactive. Activity calls are given as the source filed them.

Some test systems named below: DU-145 prostate; K-562 leukemia; MALME-3M melanoma; MDA-MB-231 breast; RXF 393 renal; SF-268 CNS; SF-295 CNS; SF-539 CNS; UACC-257 melanoma; M14 melanoma.
Holding throughout (test): NCI-60 one-dose screen, 48 h (100 = growth as untreated, 0 = no growth, -100 = all killed)
Common to all, as to settings: 10 µM unless noted

For the molecule `COc1ccc(S(=O)(=O)ON=C2C=C(C)C(=O)C(C)=C2)cc1`, the growth in the experiment on DU-145 prostate was 101%; in the experiment with K-562 leukemia, 48.7%; with MALME-3M melanoma it was 102%; in the experiment on MDA-MB-231 breast, 62.5%; with RXF 393 renal, 81.6%; in the experiment on SF-268 CNS, 92.6%. Further, the growth with SF-295 CNS was 93%; in the experiment with SF-539 CNS it was 94%; with UACC-257 melanoma, 98.6%; in the experiment on M14 melanoma it was 99.9%.
As for `COc1cc2cc(Oc3ccc(NC(=O)Nc4cccc(C(F)(F)F)c4)cc3)c(C)nc2cc1OCCN1CCCCC1`, the growth was -94.1% (active) with DU-145 prostate; -49.7% (active) in the experiment with K-562 leukemia; -88.5% (active) in the experiment with MALME-3M melanoma; -86.8% (active) in the experiment on MDA-MB-231 breast; -70.6% (active) in the experiment on RXF 393 renal; -78.4% (active) in the experiment with SF-268 CNS. Besides, the growth in the experiment with SF-295 CNS was -57.4% (active); in the experiment with SF-539 CNS it was -92.4% (active); in the experiment on UACC-257 melanoma it was -68.9% (active); in the experiment on M14 melanoma it was -64.1% (active).
Take `COc1cc(C(=O)N(C(C)C)C2CCCCC2)cc(OC)c1OC`: the growth in the experiment with DU-145 prostate is 112%; with K-562 leukemia it was 98.7%; with MALME-3M melanoma it was 99.5%; in the experiment on MDA-MB-231 breast, 127%; with RXF 393 renal it was 97.4%; in the experiment with SF-268 CNS, 98.1%. Also, the growth in the experiment with SF-295 CNS is 109%; with SF-539 CNS it was 101%; in the experiment on UACC-257 melanoma, 93.7%; in the experiment with M14 melanoma it was 132%.
With `Cc1ccc2nc(NC(=O)CSC(=S)N3CCN(Cc4ccccc4)CC3)sc2c1`, the growth was -96.9% (active) in the experiment with DU-145 prostate; 11.8% with K-562 leukemia; -58% (active) with MALME-3M melanoma; -7.45% (active) in the experiment on MDA-MB-231 breast; -58% (active) in the experiment with RXF 393 renal; -14.9% (active) in the experiment with SF-268 CNS. Moreover, the growth in the experiment on SF-295 CNS was -13.1% (active); with SF-539 CNS it was 1.99% (active); in the experiment on UACC-257 melanoma, -63.4% (active); in the experiment with M14 melanoma, -56.7% (active).
With `COc1ccc(NC(=O)c2ccc3c(c2)nc(-c2ccc(Cl)cc2)n3-c2cc(C(C)(C)C)[nH]n2)cc1`, the growth is 90.2% with DU-145 prostate; 86% with K-562 leukemia; 91.1% in the experiment with MALME-3M melanoma; 95.4% in the experiment on MDA-MB-231 breast; 79.1% in the experiment on RXF 393 renal; 76.2% with SF-268 CNS. Moreover, the growth was 67.8% with SF-295 CNS, 87.6% in the experiment on SF-539 CNS, 96.4% with UACC-257 melanoma and 82.3% in the experiment on M14 melanoma.
Turning to `Cl.Fc1c[c-]c(-c2ccccn2)c(F)c1.[Pt].c1ccc([PH+](CC[PH+](c2ccccc2)c2ccccc2)c2ccccc2)cc1`, the growth with DU-145 prostate is -99.6% (active); in the experiment with K-562 leukemia it was -11.4% (active); in the experiment on MALME-3M melanoma it was -87.2% (active); with MDA-MB-231 breast, -74.2% (active); in the experiment on RXF 393 renal, -84.4% (active); in the experiment with SF-268 CNS it was -57.7% (active). Further, the growth with SF-295 CNS is -88% (active); in the experiment on SF-539 CNS, -94.6% (active); in the experiment on UACC-257 melanoma, -59.1% (active); in the experiment with M14 melanoma it was -84.7% (active).
For the molecule `Clc1ccccc1Nc1ccc2nnc(-c3ccncc3)n2n1`, the growth was 114% with DU-145 prostate; 47.6% in the experiment with K-562 leukemia; 112% in the experiment with MALME-3M melanoma; 108% in the experiment on MDA-MB-231 breast; 96.2% with RXF 393 renal; 101% in the experiment with SF-268 CNS. For the same molecule, the growth in the experiment with SF-295 CNS is 93.9%; in the experiment with SF-539 CNS it was 92.7%; in the experiment with UACC-257 melanoma it was 114%; in the experiment with M14 melanoma, 112%.
Take `COc1ccc(/C=N/NC(=O)c2cnn3c2NC(c2ccccc2)C3)cc1OC1CCCC1` (stereo not given): the growth was 98.3% in the experiment with DU-145 prostate; 70.4% in the experiment on K-562 leukemia; 123% in the experiment with MALME-3M melanoma; 66.6% in the experiment on MDA-MB-231 breast; 104% in the experiment on RXF 393 renal; 93.4% with SF-268 CNS. Moreover, the growth with SF-295 CNS is 90.7%; in the experiment with SF-539 CNS, 87.2%; with UACC-257 melanoma it was 98.7%; with M14 melanoma it was 93.5%.
Consider `O=S(=O)(/N=C1C=C/C(=N\S(=O)(=O)c2ccccc2)c2ccccc2\1)c1ccccc1`, for which the growth in the experiment on DU-145 prostate is 117%; in the experiment on K-562 leukemia, 91.8%; in the experiment with MALME-3M melanoma it was 107%; in the experiment with MDA-MB-231 breast, 98.3%; with RXF 393 renal it was 107%; in the experiment with SF-268 CNS, 104%. Moreover, the growth was 116% with SF-295 CNS, 123% in the experiment on SF-539 CNS, 95.1% with UACC-257 melanoma and 112% with M14 melanoma.
Turning to `CCCCc1ccc(NC(=O)C(F)(F)F)cc1`, the growth is 100% in the experiment with DU-145 prostate; 85.8% with K-562 leukemia; 140% with MALME-3M melanoma; 99.8% with MDA-MB-231 breast; 93.4% with RXF 393 renal; 83.9% in the experiment on SF-268 CNS. The growth was 105% with SF-295 CNS, 100% in the experiment with SF-539 CNS, 110% in the experiment with UACC-257 melanoma and 105% in the experiment with M14 melanoma.
With `O=c1c2c(=NCCN3CCCC3)cc3c(=O)n(CCCN4CCOCC4)c(=O)c4ccc(c(O)n1CCCN1CCOCC1)c2c4-3`, the growth with DU-145 prostate is 2.23% (active); in the experiment with K-562 leukemia, 3.73% (active); in the experiment on MALME-3M melanoma it was -70.7% (active); with MDA-MB-231 breast, -24.5% (active); in the experiment on RXF 393 renal, -66.3% (active); in the experiment with SF-268 CNS, -26.8% (active). Besides, the growth in the experiment with SF-295 CNS was 1.07% (active); in the experiment on SF-539 CNS it was -53.9% (active); in the experiment on UACC-257 melanoma, -14.3% (active); in the experiment on M14 melanoma it was -73.4% (active).
Regarding `COc1ccc(/C=N/OCC(O)CNCc2ccccc2)cc1OC1CCCC1` (stereo not given), the growth with DU-145 prostate was 105%; in the experiment on K-562 leukemia, 78%; with MALME-3M melanoma, 106%; with MDA-MB-231 breast, 101%; in the experiment on RXF 393 renal, 95.5%; in the experiment with SF-268 CNS, 91.7%. Also, the growth with SF-295 CNS was 103%; with SF-539 CNS, 98%; with UACC-257 melanoma, 97.2%; in the experiment with M14 melanoma, 98.4%.
On to `CCOC(=O)c1cnn(CC(O)c2ccc(F)cc2)c1NC(=O)Nc1ccccc1F` (stereo not given), for which the growth in the experiment on DU-145 prostate was 102%; with K-562 leukemia it was 97.5%; in the experiment with MALME-3M melanoma, 93.3%; in the experiment on MDA-MB-231 breast, 91.2%; with RXF 393 renal, 108%; with SF-268 CNS, 99%. Besides, the growth is 91.6% in the experiment with SF-295 CNS, 95.1% in the experiment with SF-539 CNS, 107% in the experiment with UACC-257 melanoma and 93% in the experiment with M14 melanoma.
Turning to `C[C@@H](Oc1cc(-c2cnn(C3CC4(CCCNC4)C3)c2)cnc1N)c1c(Cl)ccc(F)c1Cl` (stereo not given in full), the growth was 36.7% in the experiment on DU-145 prostate; 0.205% (active) in the experiment on K-562 leukemia; -64.7% (active) in the experiment with MALME-3M melanoma; 2.82% (active) with MDA-MB-231 breast; -9.61% (active) in the experiment on RXF 393 renal; 23% in the experiment on SF-268 CNS. Further, the growth in the experiment with SF-295 CNS was 14.4%; in the experiment with SF-539 CNS, 11.2%; with UACC-257 melanoma it was -87.2% (active); in the experiment with M14 melanoma, -59.5% (active).
